HP1b chromo inh: HTS for Inhibitors of HP1-beta Chromodomain Interactions with Methylated Histone Tails | AID 540317, 2011 | Chromobox protein homolog 1 (Homo sapiens), P83916 | actives 0.56% (n = 390,000) | AlphaScreen HP1-beta / biotin-H3K9me3 peptide binding | Potency, µM (top dose mostly 114 µM), hits mostly inhibitors; further: nearly all actives have a fitted effect of over 70% in size
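Compound inhibition of the preformed complex between 50 nM HP1-beta and 50 nM biotinylated H3K9me3 peptide was read by AlphaScreen. Buffer was PBS pH 7.4 with 0.01% Tween-20. Incubations ran 30 min at room temperature, with 10 ug/mL donor/acceptor beads.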
BAZ2B inh: qHTS Assay for Inhibitors of BAZ2B; Potency, µM (series often up to 114 µM), usual class: inhibitors; AlphaScreen BAZ2B-H3K14Ac peptide displacement; AID 504333, 2011; actives 4.4% (n = 360,000); Bromodomain adjacent to zinc finger domain protein 2B (Homo sapiens), Q9UIF8; further: nearly all actives have a fitted effect of over 60% in size
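BAZ2B 50 nM plus b-H3(5-23)K14Ac 50 nM, PBS pH 7.4/0.01% Tween-20, 30 min RT; compound added (max 110 uM), 30 min RT; streptavidin donor/Ni-chelate acceptor beads 10 ug/mL final, 20 min dark; AlphaScreen read.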
PI5P4Ka inh: qHTS for Inhibitors of phosphatidylinositol 5-phosphate 4-kinase (PI5P4K); PI5P4Kalpha enzyme, ADP-Glo luminescence, 60 min; stronger effect = lower value; max response, %; actives 1.2% (n = 330,000); AID 652105, 2013; active means max response of -50% or lower; inconclusive means between -30% and -50%; inactive means -30% or higher; further: value at the top dose of about 77 µM
Target sequence (P48426 whole entry, looked up): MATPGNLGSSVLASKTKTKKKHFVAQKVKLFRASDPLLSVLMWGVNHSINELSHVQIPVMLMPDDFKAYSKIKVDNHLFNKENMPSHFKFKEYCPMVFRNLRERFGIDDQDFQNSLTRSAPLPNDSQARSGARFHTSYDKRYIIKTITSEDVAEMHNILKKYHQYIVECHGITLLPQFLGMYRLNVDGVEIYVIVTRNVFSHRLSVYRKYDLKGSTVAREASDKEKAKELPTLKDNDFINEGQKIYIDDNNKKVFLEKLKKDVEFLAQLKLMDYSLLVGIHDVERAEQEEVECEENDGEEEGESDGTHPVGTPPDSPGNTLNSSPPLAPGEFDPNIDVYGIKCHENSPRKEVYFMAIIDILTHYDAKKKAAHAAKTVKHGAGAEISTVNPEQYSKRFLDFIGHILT
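Reactions run in 0.038 M HEPES pH 7.4, 0.28 mM EGTA, 0.1% CHAPS and 5% DMSO, with PI5P4Kalpha, substrate, compound and 5 microM ATP final, one hour at room temperature. Readout is ADP-Glo luminescence.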
G9a inh: qHTS Assay for Inhibitors of Histone Lysine Methyltransferase G9a; Histone-lysine N-methyltransferase EHMT2 (Homo sapiens), Q96KQ7; G9a H3K9 monomethylation, AlphaScreen, 2 h; Potency, µM (titrated, usually from 102 µM), most hits filed as inhibitors; actives 8.8% (n = 350,000); AID 504332, 2011; further: nearly all actives have a fitted effect of over 75% in size
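Chemiluminescent proximity detection of H3K9 monomethylation, read after 10 min bead incubation in the dark. Reaction: 20 nM G9a, 500 nM biotin-H3K9 peptide, 20 uM SAM cofactor, 2 h, room temperature, following 15 min enzyme-compound preincubation.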
JMJD2A Tudor: qHTS Assay for Inhibitors of JMJD2A-Tudor Domain; Lysine-specific demethylase 4A (Homo sapiens), O75164; AlphaScreen JMJD2A-Tudor / H3K4me3 peptide binding; Potency, µM (doses to about 114 µM), usual class: inhibitors; actives 4.4% (n = 390,000); further: nearly all actives have a fitted effect of over 50% in size
L3MBTL1 inh: qHTS Assay for the Inhibitors of L3MBTL1. Potency, µM (top dose mostly 57.1 µM), most hits filed as inhibitors. AlphaScreen L3MBTL1–H3K9me1 peptide binding. Lethal(3)malignant brain tumor-like protein 1 (Homo sapiens), Q9Y468. actives 0.66% (n = 230,000); further: nearly all actives have a fitted effect of over 60% in size
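AlphaScreen assay: L3MBTL1 (50 nM final) was preincubated 30 min at room temperature with biotinylated H3(1-15)K9me1 peptide (75 nM final), then 30 min with library compounds; streptavidin donor and nickel chelate acceptor beads (10 ug/mL final) added, 30 min dark.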
Hits are given with their value; . = inactive; ? = inconclusive; / = no result shown; [ ] = remark or other dose. Hits are enriched below; roughly 11% of the tested compounds scored in any of these assays. Unless noted, the call rests on the fitted dose curve; in most records, active means well fitted inhibition curve with a large enough effect; inconclusive means small, poorly fitted or top-dose-only effect; inactive means no such curve, though single readings can be large or run the other way.

SMILES | HP1b chromo inh | BAZ2B inh | PI5P4Ka inh | G9a inh | JMJD2A Tudor | L3MBTL1 inh
CCOc1ccc2nc(N(CCN(CC)CC)C(=O)c3ccc([N+](=O)[O-])cc3)sc2c1 | . | / | . | . | . | /
CC(=O)Nc1ccc(N(C(=O)Cn2nnc3ccccc32)C(C(=O)NC2CCCC2)c2ccc(O)c(O)c2)cc1 (stereo unspecified) | . | . | . | 50µM | . | .
CCC(=NCCO)c1c(O)n(-c2ccccc2)c(=O)[nH]c1=O | . | . | . | .[2.33 µM] | . | /
CC12CN3CC(C)(CN(C1)P3(=O)Oc1ccccc1)C2=O (stereo unspecified) | . | . | . | 40µM | . | .
CC/C(=N\Nc1ccccc1)c1c(O)n(-c2ccc(OC)cc2)c(=O)[nH]c1=O | . | . | . | 40µM | . | .
CC(=O)Nc1cc(Cl)c(N=Cc2ccc(O)cc2O)cc1Cl | . | . | ? | 56µM | . | .
O=[N+]([O-])c1ccc(N2CCCCC2)c2ncccc12 | ? | ? | . | ? | ? | .
O=C(COc1ccccc1)N1CCN(Cc2c[nH]c3ccccc23)CC1 | . | / | . | 13µM | 7.9µM | .
CC(C)c1ccc(CNC(=O)c2ccc(N3CCCC3)c(NC(=O)NCc3ccccc3)c2)cc1 | . | ? | / | . | . | /
C#CC(C)(O)CC (stereo unspecified) | / | / | / | .[12.7 µM] | / | /
CCC/C=C/C=C/C(=O)OC1/C(=C/C(=O)OC)CC2CC(C(C)O)OC(=O)CC(O)CC3CC(OC(C)=O)C(C)(C)C(O)(CC4C/C(=C/C(=O)OC)CC(/C=C\C(C)(C)C1(O)O2)O4)O3 (stereo unspecified) | / | / | / | .[12.7 µM] | / | /
CC[N+](C)(CC)CCCCOc1ccc2c(c1)C(=O)c1cc(OCCCC[N+](C)(CC)CC)ccc1-2 | ? | ? | . | 32µM | 22µM | .
CCc1ccc(N2NC(=O)/C(=C/C=C/c3ccco3)C2=O)cc1 | . | ? | ? | 8.9µM | ? | .
O=C1NC(=O)N(c2ccc(F)cc2)C(=O)/C1=C/c1ccsc1 | . | . | ? | 14µM | . | .
O=C(C1CCCN(S(=O)(=O)c2cccc3nsnc23)C1)N1CCN(c2cccc(Cl)c2)CC1 (stereo unspecified) | . | / | / | ? | ? | /
CC/C(=N\Nc1ccccc1)c1c(O)[nH]c(=O)[nH]c1=O | . | . | . | 45µM | . | .
COC[C@H]([C@@H](O)[C@@H](O)C(=O)NCC[C@@H](C)c1nc(/C=C/C[C@H]2OC3(C[C@H](O)[C@H]2C)OC([C@@H](C[C@@H](O)[C@@H](C)[C@@H](O)[C@@H](C)/C=C(C)/C(C)=C/C=C/C(C)=C\C#N)OC)[C@@H](OP(=O)(O)O)C3(C)C)co1)N(C)C (stereo partly specified) | / | / | / | . | / | /
c1ccc2c(CCNCc3ccc4c(c3)OCO4)c[nH]c2c1 | . | ? | . | ? | ? | .
CCN(CC)c1ccc(/C=C2/C(=O)NC(=O)N(CC3CCCO3)C2=O)cc1 (stereo unspecified) | . | ? | . | / | . | ?
O=C(/C=C/c1ccc(F)cc1)NC(=S)N1C[C@H]2C[C@H](C1)c1cccc(=O)n1C2 | . | . | . | . | . | .
c1ccc(CCCN2CCN(CCOC(c3ccccc3)c3ccccc3)CC2)cc1 | . | / | . | 10µM | 56.2µM | /
COc1ccc(Nc2nc(N)nc(CSc3nc4ccccc4s3)n2)cc1 | . | . | / | ? | ? | /
CC(C)c1cc2c(c(O)c1O)[C@]1(C(=O)O)CCCC(C)(C)C1CC2 (stereo partly specified) | / | / | / | .[2.33 µM] | / | /
COc1ccc(OC)c(CCNCc2c(C(=O)O)c(C)n(Cc3ccc(F)cc3Cl)c2C)c1 | . | 50µM | / | . | ? | /
CP(=O)(O)C1=CCNCC1 | / | / | / | . | / | /
COC(=O)C(O)C(O)(CCC(C)C)C(=O)OC1C(OC)=CC23CCCN2CCc2cc4c(cc2C13)OCO4 (stereo unspecified) | / | / | / | . | / | /
O=C(Oc1ccccc1)N1CCC2(CC1)CN(Cc1ccncc1)C2 | / | / | / | .[12.7 µM] | / | /
C/C(=N\N(C)c1ccccc1)c1c(O)[nH]c(=O)[nH]c1=O | . | . | . | 50µM | . | .

Compound activity deposited in PubChem BioAssay by National Center for Advancing Translational Sciences (NCATS).
